Test results as given in PubChem BioAssay (Tox21).
Values joined by “and” are separate entries in the source; they are usually repeats but may differ in a detail not shown here. Equal entries are not always repeated. Results filed as inconclusive are left out. Some compounds were tested as several samples or in several runs, with calls that do not always agree. Active and inactive are the calls of the source. Unless noted, calls follow the shape of the dose curve; as a rule, active = well fitted curve in the direction sought with a large enough effect in the repeat runs; inconclusive = weak or mixed curves; inactive = no such curve, though single readings can be large; an effect the other way counts as inactive or inconclusive.

Columns and labels:
[1] = qHTS assay to identify small molecule agonists of the estrogen receptor alpha (ER-alpha) signaling pathway in the presence of an antagonist - cell viability counter screen (AID 1259386);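 also: cells exposed to compounds for 22 h at 37 °C before the viability read; nearly all actives have a fitted effect of over 30% in size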; also: potency is read from the fitted curve at half-maximal effect; as to activity change, negative = cytotoxicity: series mostly up to about 92 µM
Outline: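 The test measures whether compounds kill ER-alpha reporter cells (VM7Luc4E2) under antagonist co-treatment (ICI-182,780, 10.0nM). Fluorescence from CellTiter-Fluor is read after a 22hr exposure.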

[2] = target: Progesterone receptor (Homo sapiens) (UniProt P06401); assay: qHTS assay to identify small molecule agonists of the progesterone receptor (PR) signaling pathway (AID 1346784; calls by dose curve; also: nearly all actives have a fitted effect of over 30% in size; also: potency is read from the fitted curve at half-maximal effect)
Chain of Progesterone receptor (Homo sapiens) (P06401 whole entry, looked up): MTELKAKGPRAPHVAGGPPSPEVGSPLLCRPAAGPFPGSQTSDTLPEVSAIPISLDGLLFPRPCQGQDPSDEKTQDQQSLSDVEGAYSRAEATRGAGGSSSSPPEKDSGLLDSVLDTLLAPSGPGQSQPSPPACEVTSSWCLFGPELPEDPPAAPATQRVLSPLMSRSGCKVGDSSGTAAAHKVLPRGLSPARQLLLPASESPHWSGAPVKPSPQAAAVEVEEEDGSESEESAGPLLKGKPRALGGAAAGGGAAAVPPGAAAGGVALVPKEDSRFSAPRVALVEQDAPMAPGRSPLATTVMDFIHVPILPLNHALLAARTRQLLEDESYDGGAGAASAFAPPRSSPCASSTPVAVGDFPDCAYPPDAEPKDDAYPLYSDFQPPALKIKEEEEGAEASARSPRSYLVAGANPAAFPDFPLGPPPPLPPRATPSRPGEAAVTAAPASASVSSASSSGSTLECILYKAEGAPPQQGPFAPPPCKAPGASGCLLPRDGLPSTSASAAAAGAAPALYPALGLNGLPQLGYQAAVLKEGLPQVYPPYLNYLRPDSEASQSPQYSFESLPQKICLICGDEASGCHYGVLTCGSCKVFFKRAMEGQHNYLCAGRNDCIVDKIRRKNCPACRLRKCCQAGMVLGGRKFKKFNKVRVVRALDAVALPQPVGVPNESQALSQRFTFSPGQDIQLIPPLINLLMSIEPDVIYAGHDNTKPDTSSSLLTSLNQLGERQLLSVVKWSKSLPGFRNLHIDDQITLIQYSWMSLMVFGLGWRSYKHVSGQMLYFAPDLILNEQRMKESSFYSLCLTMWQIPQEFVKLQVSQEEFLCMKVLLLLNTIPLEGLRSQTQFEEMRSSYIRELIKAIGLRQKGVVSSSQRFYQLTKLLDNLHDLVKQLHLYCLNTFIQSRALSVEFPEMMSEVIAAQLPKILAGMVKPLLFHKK
Outline: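 Reporter assay, GripTite PR-UAS-bla HEK 293T cells: 16 hr exposure to DMSO-dissolved compounds at 37C, 5% CO2, in steroid-depleted (2% charcoal-stripped FBS) medium; beta-lactamase measured by FRET fluorescence.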

[3] = target: Progesterone receptor (Homo sapiens) (UniProt P06401); assay: qHTS assay to identify small molecule antagonists of the progesterone receptor (PR) signaling pathway (AID 1346795; active = well fitted inhibition curve with a large enough effect in the signal ratio in the repeat runs, not every such curve was filed as active; the % refers to the signal ratio)
Outline: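 Stimulus R5020 at 1 nM final; cells HEK293T PR-UAS-bla; medium with 2% charcoal-stripped FBS; compound exposure 16 hr at 37C, 5% CO2; detection by FRET beta-lactamase substrate, 2 hr, room temperature.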

[4] = qHTS assay to identify small molecule antagonists of the progesterone receptor (PR) signaling pathway - cell viability counter screen (AID 1346798); also: series mostly up to about 92 µM; nearly all actives have a fitted effect of over 50% in size
Outline: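 In the same plates used for the beta-lactamase readout, cell viability of compound- and R5020-treated PR-UAS-bla HEK293T cells (16 hr, 37C) was assessed by CellTiter-Glo luminescence.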

[5] = qHTS assay to identify small molecule agonists of the progesterone receptor (PR) signaling pathway - cell viability counter screen (AID 1346799; calls by dose curve; also: nearly all actives have a fitted effect of over 45% in size)
Outline: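 Multiplexed viability read: CellTiter-Glo luminescence, 30 min RT, following LiveBLAzer FRET measurement on PR-UAS-bla HEK293T cells exposed to compounds 16 hr.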

[6] = qHTS assay to identify small molecule agonists of the TGF-beta/Smad signaling pathway - cell viability counter screen (AID 1346829); also: nearly all actives have a fitted effect of over 45% in size; also: potency is read from the fitted curve at half-maximal effect; as to activity change, negative = cytotoxicity: top concentration of the series differs between compounds
Outline: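 Same-well cytotoxicity: CellTiter-Glo added after the 2 hr room-temperature beta-lactamase substrate step, luminescence measured 30 min later; cells had 5 hr of compound at 37 C.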

[7] = target: Thyrotropin-releasing hormone receptor (Homo sapiens) (UniProt P34981); assay: qHTS assay to identify small molecule antagonists of the thyrotropin-releasing hormone receptor (TRHR) signaling pathway (AID 1346877; active = well fitted inhibition curve with a large enough effect in the repeat runs, not every such curve was filed as active; also: series mostly up to about 51 µM)
Chain of Thyrotropin-releasing hormone receptor (Homo sapiens) (P34981 whole entry, looked up): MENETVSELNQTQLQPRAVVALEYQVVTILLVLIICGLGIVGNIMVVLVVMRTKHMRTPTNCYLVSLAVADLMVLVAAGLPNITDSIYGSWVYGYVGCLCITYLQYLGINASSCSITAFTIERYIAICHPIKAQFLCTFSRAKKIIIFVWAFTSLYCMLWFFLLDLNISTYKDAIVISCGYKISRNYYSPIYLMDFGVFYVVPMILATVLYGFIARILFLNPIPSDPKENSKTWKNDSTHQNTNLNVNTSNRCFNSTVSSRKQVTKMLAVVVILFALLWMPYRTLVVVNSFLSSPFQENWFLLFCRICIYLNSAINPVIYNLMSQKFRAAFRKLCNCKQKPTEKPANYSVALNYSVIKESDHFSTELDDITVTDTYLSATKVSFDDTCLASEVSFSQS
Outline: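 Overnight-plated (18 h, 37 °C) HEK293 cells expressing TRHR were dye-loaded 2 h, treated with compound, then stimulated with TRH at 1 nM final. Fluorescence intensity was captured every second for 3 min.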

[8] = target: Thyrotropin-releasing hormone receptor (Homo sapiens) (UniProt P34981); assay: qHTS assay to identify small molecule agonists of the thyrotropin-releasing hormone receptor (TRHR) signaling pathway (AID 1346891; calls by dose curve; also: series mostly up to about 58 µM)
Outline: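 Readout was intracellular calcium fluorescence in TRHR-Hek293 cells. Cells were incubated 18 h, dye-loaded 2 h at 37 °C, and treated with compound in agonist mode.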

[9] = Human pregnane X receptor (PXR) small molecule agonists, qHTS cell viability counter screen (AID 1346977); also: nearly all actives have a fitted effect of over 50% in size; also: potency is read from the fitted curve at half-maximal effect
Outline: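 In each well, the PXR reporter HepG2 line was checked for viability: CellTiter-Fluor reagent added 23hr post-dosing, fluorescence read after 1hr incubation at 37C.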

[10] = Caspase-3/7 induction in HepG2 cells by small molecules, qHTS assay (AID 1346978); also: nearly all actives have a fitted effect of over 15% in size
Outline: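 Wild-type HepG2 cells, 2,000/well, settled 5 hr at 37 C and 5% CO2, then compound-treated for 17 hr; caspase-3/7 activity read by luminescent Caspase-Glo 3/7 after 30 min at room temperature.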

[11] = Caspase-3/7 induction in CHO-K1 cells by small molecules, qHTS cell viability counter screen (AID 1346979); also: nearly all actives have a fitted effect of over 35% in size; also: potency is read from the fitted curve at half-maximal effect
Outline: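 Following a 5hr settling period, CHO-K1 cells at 1,500 per well received DMSO-dissolved compounds. Cell viability was quantified 16hr later by CellTiter-Fluor fluorescence, measured after 1hr with reagent at 37C.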

[12] = Caspase-3/7 induction in HepG2 cells by small molecules, qHTS cell viability counter screen (AID 1346981); also: nearly all actives have a fitted effect of over 30% in size; also: potency is read from the fitted curve at half-maximal effect; as to activity change, negative = cytotoxicity: series mostly up to about 92 µM
Outline: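 Treatment of HepG2 cells with DMSO-delivered compounds ran 16 hr at 37 C following a 5-hr pre-incubation of 2,000 cells/well. CellTiter-Fluor fluorescence, read after 1 hr, served as the viability measure in a qHTS format.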

[13] = target: Nuclear receptor subfamily 1 group I member 2 (Homo sapiens) (UniProt O75469); assay: Human pregnane X receptor (PXR) small molecule agonists, qHTS assay (AID 1346982); also: nearly all actives have a fitted effect of over 35% in size; also: potency is read from the fitted curve at half-maximal effect
Chain of Nuclear receptor subfamily 1 group I member 2 (Homo sapiens) (O75469 whole entry, looked up): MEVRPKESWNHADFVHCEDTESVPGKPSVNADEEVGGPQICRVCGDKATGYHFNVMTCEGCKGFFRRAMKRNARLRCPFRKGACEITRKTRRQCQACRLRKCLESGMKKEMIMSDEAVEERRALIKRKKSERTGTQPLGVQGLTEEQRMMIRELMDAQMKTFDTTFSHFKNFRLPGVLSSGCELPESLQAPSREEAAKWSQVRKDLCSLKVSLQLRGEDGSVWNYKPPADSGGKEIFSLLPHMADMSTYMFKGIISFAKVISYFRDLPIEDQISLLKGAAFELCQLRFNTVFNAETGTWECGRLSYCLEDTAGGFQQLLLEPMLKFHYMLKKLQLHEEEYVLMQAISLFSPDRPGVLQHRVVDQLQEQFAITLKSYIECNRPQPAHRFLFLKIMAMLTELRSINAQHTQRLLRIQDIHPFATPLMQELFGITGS
Outline: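 Stable HepG2 line reporting PXR-mediated CYP3A4 expression via luciferase. Treatment: 24 hr with compounds in DMSO at 37 C. Detection: ONE-Glo luminescence.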

[14] = target: Cytochrome P450 2D6 (Homo sapiens) (UniProt P10635); assay: Cytochrome P450 Family 2 Subfamily D Member 6 (CYP2D6) small molecule antagonists: luciferase reporter qHTS assay (AID 1671196); also: nearly all actives have a fitted effect of over 50% in size; also: potency is read from the fitted curve at half-maximal effect
Chain of Cytochrome P450 2D6 (Homo sapiens) (P10635 whole entry, looked up): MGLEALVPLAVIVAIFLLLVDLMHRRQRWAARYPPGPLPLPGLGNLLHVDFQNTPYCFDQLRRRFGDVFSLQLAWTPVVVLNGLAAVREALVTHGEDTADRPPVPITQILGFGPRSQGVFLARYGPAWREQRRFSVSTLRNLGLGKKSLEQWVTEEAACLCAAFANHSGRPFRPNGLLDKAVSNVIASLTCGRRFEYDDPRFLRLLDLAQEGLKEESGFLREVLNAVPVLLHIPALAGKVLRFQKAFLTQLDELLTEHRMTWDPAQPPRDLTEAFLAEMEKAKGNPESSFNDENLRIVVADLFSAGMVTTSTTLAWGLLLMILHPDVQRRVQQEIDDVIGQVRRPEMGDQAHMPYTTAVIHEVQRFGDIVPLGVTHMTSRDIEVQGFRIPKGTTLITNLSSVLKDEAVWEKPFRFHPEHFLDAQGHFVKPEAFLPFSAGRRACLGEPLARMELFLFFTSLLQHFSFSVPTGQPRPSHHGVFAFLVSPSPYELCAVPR
Outline: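 Chemicals tested for interference with CYP2D6 activity; proluciferin substrate, NADPH regeneration, 1 h at room temperature, luminescent detection.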

[15] = qHTS assay to identify small molecule agonists of the TGF-beta/Smad signaling pathway (AID 1346859; active = well fitted activation curve with a large enough effect in the signal ratio in the repeat runs, not every such curve was filed as active; the % refers to the signal ratio; also: series mostly up to about 77 µM)
Outline: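 Screening used HEK 293T SBE-bla cells at 4,000/well. Test agents: 5 hr, 37 C. Detection: FRET substrate, 2 hr RT, then excitation 405 nm with emissions at 460 and 530 nm.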

[16] = Caspase-3/7 induction in CHO-K1 cells by small molecules, qHTS assay (AID 1346980); also: nearly all actives have a fitted effect of over 15% in size
Outline: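 Wild-type CHO-K1 cells exposed to compounds for 17hr at 37 C, 5% CO2. Caspase-3/7 activity then measured by Caspase-Glo 3/7 luminescence after 30min at room temperature.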

[17] = target: Nuclear receptor subfamily 1 group I member 2 (Rattus norvegicus) (UniProt Q9R1A7); assay: Rat pregnane X receptor (rPXR) activation by small molecules, qHTS assay (AID 1346983); settings: rPXR luciferase reporter cells, One-Glo luminescence, 24 h; max activation: stronger effect = higher value; also: nearly all actives have a fitted effect of over 20% in size
Chain of Nuclear receptor subfamily 1 group I member 2 (Rattus norvegicus) (Q9R1A7 whole entry, looked up): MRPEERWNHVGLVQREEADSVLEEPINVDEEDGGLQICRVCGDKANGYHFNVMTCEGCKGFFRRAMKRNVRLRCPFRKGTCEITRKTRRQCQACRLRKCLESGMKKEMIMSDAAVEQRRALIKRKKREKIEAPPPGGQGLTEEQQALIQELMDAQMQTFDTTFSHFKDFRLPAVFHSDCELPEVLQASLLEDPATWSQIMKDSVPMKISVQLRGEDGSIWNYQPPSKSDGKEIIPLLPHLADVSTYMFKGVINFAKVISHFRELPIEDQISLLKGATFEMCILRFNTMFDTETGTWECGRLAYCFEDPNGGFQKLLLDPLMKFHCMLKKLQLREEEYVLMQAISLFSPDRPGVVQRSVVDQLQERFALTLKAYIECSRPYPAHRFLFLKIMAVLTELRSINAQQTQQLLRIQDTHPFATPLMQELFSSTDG
Outline: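 Cell-based rPXR activation assay: rPXR cells, 2,000 per well, rested 5hr at 37 C, then exposed to compounds in DMSO for 24 hr at 37 C. Luciferase activity read by One-Glo luminescence after 30 min at room temperature.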

[18] = target: Nuclear receptor subfamily 1 group I member 2 (Homo sapiens) (UniProt O75469); assay: CYP3A4 induction through human pregnane X receptor (PXR) by small molecules, qHTS assay (AID 1346984); also: nearly all actives have a fitted effect of over 40% in size
Outline: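 After 24 h at 37C with compound, DPX-2 cells (HepG2, co-transfected PXR response element and CYP3A4 promoter-luciferase) got 3uM final P450-Glo Luciferin-IPA for 3 h; One-Glo luminescence followed.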

[19] = target: Nuclear receptor subfamily 1 group I member 2 (Homo sapiens) (UniProt O75469); assay: Human pregnane X receptor (PXR) activation by small molecules, qHTS assay (AID 1346985); also: nearly all actives have a fitted effect of over 40% in size
Outline: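 DPX-2 cells (HepG2 co-transfected with a PXR response element and a CYP3A4-promoter luciferase construct) were seeded at 2,000 per well, rested 5 hr at 37C, then exposed to DMSO-dissolved compounds for 24 hr. Activation was read as luciferase luminescence.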

[20] = qHTS assay to identify small molecule antagonists of the TGF-beta/Smad signaling pathway - cell viability counter screen (AID 1346824); also: nearly all actives have a fitted effect of over 50% in size; also: potency is read from the fitted curve at half-maximal effect
Outline: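 SBE-bla HEK 293T cells, incubated overnight, then compound plus 0.25 ng/mL TGF-beta1 (stock added) for 5 hr at 37 C. Viability was read in the same wells by CellTiter-Glo luminescence after 30 min at room temperature.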
% is scaled to controls: 0 for no effect and ±100 for the full control effect.

C1CN(SSN2CCOCC2)CCO1
active: Potency [11] 30.3 µM and 48.6 µM | Potency [13] 61.1 µM | Potency [14] 78.9 µM and 31.7 µM
inactive: Potency [1] | Potency [2] | Potency [3] | Potency [4] | Potency [5] | Potency [6] | Potency [7] | Potency [8] | Potency [9] | Potency [10] | Potency [12]

CNC[C@H](O)c1ccc(O)c(O)c1
inactive: activity change, negative = cytotoxicity [1] -2.01% [at 19 µM] | activation [2] -0.635% [at 19 µM] | Potency [3] | Potency [4] | Potency [5] | Potency [6] | outcome [15] | Potency [7] | Potency [8] | Potency [9] | Potency [10] | activity change, negative = cytotoxicity [11] 0.265% [at 19 µM] | Potency [16] | activity change, negative = cytotoxicity [12] -0.0374% [at 19 µM] | Potency [13] | max activation [17] 1.67% | Potency [18] | Potency [19]
active: Potency [2] 4.33 µM

CCCCCCCCCCCCCO
inactive: Potency [1] | Potency [2] | Potency [3] | Potency [4] | Potency [5] | Potency [6] | outcome [15] | Potency [7] | Potency [8] | Potency [9] | Potency [10] | Potency [11] | Potency [16] | Potency [12] | Potency [13] | Potency [14]

C[C@]12C=CC(=O)C=C1CC[C@H]1[C@@H]3C[C@@H](O)[C@](O)(C(=O)CO)[C@@]3(C)C[C@H](O)[C@@]12F
inactive: Potency [1] | Potency [2] | Potency [3] | Potency [4] | Potency [5] | Potency [20] | Potency [6] | outcome [15] | Potency [9] | Potency [10] | Potency [11] | Potency [16] | Potency [12] | Potency [13] | max activation [17] -5.29% | Potency [18] | Potency [19] | Potency [14]

C=C[C@H]1CN2CC[C@H]1C[C@H]2[C@H](O)c1ccnc2ccc(OC)cc12
inactive: Potency [1] | Potency [2] | Potency [3] | Potency [4] | Potency [5] | Potency [6] | outcome [15] | Potency [7] | Potency [8] | Potency [10] | Potency [11] | Potency [16] | Potency [12] | max activation [17] -0.698%
active: Potency [9] 30.6 µM

CN(C)/N=N/c1nc[nH]c1C(N)=O
inactive: Potency [1] | Potency [2] | Potency [3] | Potency [5] | Potency [20] | Potency [6] | outcome [15] | Potency [7] | Potency [8] | Potency [9] | Potency [10] | Potency [11] | Potency [16] | Potency [12] | Potency [13] | max activation [17] -1.32% | Potency [18] | Potency [19] | Potency [14]

Nc1ccc2c(c1)C(=O)c1ccccc1C2=O
active: Potency [11] 53.5 µM and 54.5 µM | Potency [12] 30.1 µM | Potency [13] 190 nM and 486 nM
inactive: Potency [1] | Potency [2] | Potency [3] | Potency [4] | Potency [5] | Potency [6] | outcome [15] | Potency [7] | Potency [8] | Potency [10] | Potency [16]

COC(=O)C(C)Oc1ccc(Oc2ncc(C(F)(F)F)cc2Cl)cc1 (stereo not drawn)
active: Potency [13] 61.9 µM and 61.1 µM
inactive: Potency [1] | Potency [2] | Potency [3] | Potency [5] | Potency [20] | Potency [6] | outcome [15] | Potency [7] | Potency [8] | Potency [9] | Potency [10] | Potency [11] | Potency [16] | Potency [12]

C=CN1CCCC1=O
inactive: Potency [1] | Potency [2] | Potency [3] | Potency [4] | Potency [5] | Potency [20] | Potency [6] | outcome [15] | Potency [7] | Potency [8] | Potency [9] | Potency [10] | Potency [11] | Potency [16] | Potency [12] | Potency [13] | Potency [14]

C=CCCCCCCCCCC
inactive: Potency [1] | Potency [2] | Potency [3] | Potency [4] | Potency [5] | Potency [20] | Potency [6] | outcome [15] | Potency [7] | Potency [8] | Potency [9] | Potency [10] | Potency [11] | Potency [16] | Potency [12] | Potency [13] | Potency [14]

C=C[Si](OCCOC)(OCCOC)OCCOC
28.4 µM (active) and inactive: Potency [14]
inactive: Potency [1] | Potency [2] | Potency [3] | Potency [4] | Potency [5] | Potency [20] | Potency [6] | outcome [15] | Potency [9] | Potency [10] | Potency [11] | Potency [16] | Potency [12] | Potency [13]

O=C1CCc2ccccc2O1
inactive: Potency [1] | Potency [2] | Potency [3] | Potency [5] | Potency [20] | Potency [6] | outcome [15] | Potency [7] | Potency [8] | Potency [9] | Potency [10] | Potency [11] | Potency [16] | Potency [12] | Potency [13] | Potency [14]

CCCCCC=O
inactive: Potency [1] | Potency [2] | Potency [3] | Potency [4] | Potency [5] | Potency [6] | outcome [15] | Potency [7] | Potency [8] | Potency [9] | Potency [10] | Potency [11] | Potency [16] | Potency [12] | Potency [13] | Potency [14]

O=[Se](O)O
inactive: activity change, negative = cytotoxicity [1] 10.8% [at 19 µM] | Potency [2] | Potency [3] | Potency [4] | Potency [5] | viability change, negative = cytotoxic [20] 0.606% [at 15.8 µM] | activity change, negative = cytotoxicity [6] 8.13% [at 15.8 µM] | activation [15] -0.714% [at 15.8 µM] | Potency [7] | Potency [8] | activity change, negative = cytotoxicity [9] 6.76% [at 19 µM] | Potency [10] | activity change, negative = cytotoxicity [11] 5.77% [at 19 µM] | Potency [16] | activity change, negative = cytotoxicity [12] 2.81% [at 19 µM] | Potency [13] | Potency [14]
active: Potency [1] 38.6 µM | Potency [20] 2.46 µM | Potency [6] 2.19 µM | Potency [9] 24.4 µM | Potency [11] 54.5 µM | Potency [12] 24.4 µM

NCCS(=O)(=O)O
25.3 µM (active) and inactive: Potency [1]
inactive: Potency [2] | Potency [3] | Potency [4] | Potency [5] | Potency [6] | outcome [15] | Potency [7] | Potency [8] | Potency [9] | Potency [10] | Potency [16] | Potency [12]
28.4 µM (active) and inactive: Potency [11]
